Source: PubChem (National Center for Advancing Translational Sciences (NCATS))
Nrf2 inh = inhibitors of Nrf2 signaling | A549 ARE-Fluc reporter, luciferase luminescence, 18-24 h | Potency, µM (highest dose often 46 µM), actives largely listed as inhibitors | 2.1% of 360,000 active; also: nearly all actives have a fitted effect of over 60% in size
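Two sequential reads on A549 ARE_Fluc cells exposed to compound for 18-24 h: a CellTiter-Fluor fluorescence read for viability, then a luciferase luminescence read for Nrf2/ARE activity.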
rTrxR1 inhibitor = inhibitors of rat thioredoxin reductase 1; O89049; recombinant rTrxR1, NADPH fluorescence consumption, selenite substrate; Potency, µM (top dose mostly 114 µM), actives largely listed as inhibitors; 1% of 390,000 active; AID 588453; also: nearly all actives have a fitted effect of over 65% in size
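Rat TrxR1 (90 nM in the dispensed reagent) was pre-reduced with 400 uM NADPH for 5 min at room temperature, then incubated with compound for 15 min. After 400 uM selenite was added, NADPH fluorescence (Ex 340/Em 450 nm) was followed for 8 min.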
A549 viability = counter-screen for Nrf2 inhibitors: cytotoxicity in A549 cells. A549 ARE-Fluc cells, CellTiter-Fluor viability, 18-24 h. Potency, µM (top dose mostly 46 µM), actives largely listed as inhibitors. 0.16% of 390,000 active. AID 504648
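A549 ARE-Fluc cells in 5% FBS OPTI-MEM, 5000 cells/well, rested 2 h then exposed to compounds in concentration-response for 18-24 h at 37 °C. Viability by CellTiter-Fluor fluorescence (Ex 405/Em 525) after 30 min; luciferase luminescence (BugLite, 15 min, RT) read afterwards.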
Nrf2 activator = Nrf2 pathway activation. 0.31% of 410,000 active. AID 624171. Potency, µM (series often up to 46.1 µM), usual class: activators. AREc32 ARE-luciferase reporter (MCF7-derived line), luminescence, 24 h; also: nearly all actives have a fitted effect of over 65% in size
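Nrf2 activation is followed as ARE-luciferase induction in the AREc32 line after one day of compound treatment; luminescence is read with Steady-Glo.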
GALK inhibitor = blocks human galactokinase activity | Potency, µM (doses to about 57.5 µM), hits mostly inhibitors | 0.007% of 270,000 active | Purified GALK, Kinase-Glo residual ATP luminescence | AID 1868
Target sequence (P51570 whole entry, looked up): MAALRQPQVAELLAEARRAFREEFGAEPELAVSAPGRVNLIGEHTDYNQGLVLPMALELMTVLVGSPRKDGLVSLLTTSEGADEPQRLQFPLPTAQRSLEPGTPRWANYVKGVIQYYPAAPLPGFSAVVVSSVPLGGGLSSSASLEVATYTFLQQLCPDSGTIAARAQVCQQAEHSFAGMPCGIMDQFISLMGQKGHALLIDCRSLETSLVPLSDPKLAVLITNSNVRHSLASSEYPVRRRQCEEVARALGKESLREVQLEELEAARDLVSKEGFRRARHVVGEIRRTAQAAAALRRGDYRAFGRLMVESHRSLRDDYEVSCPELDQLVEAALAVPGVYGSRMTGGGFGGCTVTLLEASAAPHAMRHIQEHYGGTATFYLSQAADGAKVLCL
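ATP-depletion format; final 35 uM ATP, 100 uM D-galactose, 5 nM enzyme; pH 8.0 HEPES/Mg2+ buffer; 60 min RT; luminescence read 10 min after detection reagent.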
TrxR1 substrate = rat thioredoxin reductase 1 substrate activity; O89049; purified TrxR1 substrate turnover, NADPH consumption readout; Potency, µM (titrated, usually from 114 µM); 0.01% of 390,000 active; also: nearly all actives have a fitted effect of over 50% in size
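Rat TrxR1, dispensed at 90 nM, was prereduced with 400 uM NADPH (final) for 5 min at ~22 deg C, then incubated with compound 15 min before 400 uM selenite. A first-read NADPH fluorescence drop versus no-compound background flagged substrates.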
Hits are given with their value; 0 = inactive; ? = inconclusive; - = no result shown; [ ] = another dose, or the depositor's remark. Rows were chosen to be rich in hits. Some 3% of all compounds tested hit in one or more screens of this group. Calls follow the shape of the dose curve; as a rule, active = well fitted curve in the direction sought with a large enough effect; inconclusive = small, poorly fitted or top-dose-only effect, or another doubt; inactive = no such curve, though single readings can be large; an effect the other way counts as inactive or inconclusive.

SMILES	Nrf2 inh	rTrxR1 inhibitor	A549 viability	Nrf2 activator	GALK inhibitor	TrxR1 substrate
COC(=O)C1=C(c2ccc(Cl)c(C(F)(F)F)c2)C[C@@H]2CC[C@H]1N2C(=O)N1CCC(O)(c2ccc(Cl)cc2)CC1	23µM	0	?	0	-	0
CC(=O)OC1CCC2(C)C(CCC3C2CC(=O)C2(C)C3CC(N3CC3)C2C(C)=O)C1 (stereo unspecified)	0	0	18µM	?	-	0
Cn1ncnc2c(=O)n(C)c(=O)nc1-2	0.18µM	?	0.46µM	0	1.3µM	40µM
COc1ccccc1C(=O)Nc1ccc2nc(SCC(=O)N(C)c3ccccc3)sc2c1	0	0	0	0	-	0
COc1ccc(CCNCc2ccncc2)cc1OC	0	?	0	0	0	0
Cc1ccc(-n2c(O)c(C=NCc3ccco3)c(=O)[nH]c2=S)cc1C	0	13µM	0	0	0	0
COC(=O)[C@@]12CCCCN1[C@H](c1ccc(-c3ccc(Cl)c(Cl)c3)c(OC)c1)[C@@H]1C(=O)N(C)C(=O)[C@@H]12	21µM	0	0	0	-	0
COC(=O)C1=C(c2cc3ccccc3s2)C[C@@H]2CC[C@H]1N2C(=O)N1CCC(C)CC1	26µM	0	0	0	-	0
CNC(=O)Oc1cccc(-c2cn3cc(OC(=O)NC)ccc3n2)c1	?	?	0	0	0	0
CNC(=O)Oc1ccc(-c2cn3cc(Cl)ccc3n2)cc1	?	22µM	0	0	0	0
Cc1ccc(-c2nnc(Nc3ccc(Br)cc3)c3ccccc23)cc1S(=O)(=O)NCc1nc2ccccc2[nH]1	?	0	0	0	-	0
CC(C)C(=O)Nc1ccc([N+](=O)[O-])c(C(F)(F)F)c1	?	0	0	0	0	0
CCOc1ccccc1N=C1SCCCN1C	0	0	0	0	0	0
CCc1cccc(NC(=O)C2CCN(S(=O)(=O)c3ccc(Br)s3)CC2)c1	?	0	0	0	-	0
C[C@H]1CC[C@@H]2[C@@H](C)[C@H]3C(C[C@H]4C5CC[C@H]6C[C@@H](O)CC[C@]6(C)C5CC[C@]34C)N2C1 (stereo partly specified)	0	0	0	-	-	0
Cc1ccc(-c2nc3c(=O)n(C)c(=O)nc-3n(C)n2)cc1	3.3µM	11µM	2.9µM	-	-	13µM
COC(=O)C1=C(c2ccc(OC(F)(F)F)cc2)C[C@@H]2CC[C@H]1N2C(=O)N1CCCC1	?	0	0	0	-	0
O=c1[nH]c(O)c(N=Nc2ccc(Cl)c(S(=O)(=O)Nc3ccccc3Cl)c2)c(=O)[nH]1	?	0	0	?	-	0
CCc1ccc(-n2nc(C)c3c(C(=O)NCCc4ccc(OC)c(OC)c4)cc(C)nc32)cc1	23µM	0	0	0	-	0
COC(=O)[C@@]12CCCCN1[C@H](c1ccc(-c3ccc(Cl)c(Cl)c3)c(OC)c1)[C@H]1C(=O)N(C)C(=O)[C@H]12	0	0	0	0	-	0
COc1ccc(-n2c(-c3ccco3)nc3c(cnn3-c3ccc(Cl)cc3)c2=O)cc1	26µM	0	0	0	-	0
CCOc1ccc(S(=O)(=O)N(CC(=O)NCc2ccccc2OC)c2ccccc2)cc1	16µM	0	0	0	-	0
COC(=O)C1=C(c2cc3ccccc3s2)C[C@@H]2CC[C@H]1N2C(=O)NC1CC1	?	0	0	0	-	0
COc1ccc(NC(=O)Cn2c3ccccc3c3nc4n(c(=O)c32)CCS4)cc1	?	0	0	0	0	0
CC(=O)c1cn(CCCOc2ccccc2)c2ccccc12	21µM	0	0	0	0	0
SMILES	Nrf2 inh	rTrxR1 inhibitor	A549 viability	Nrf2 activator	GALK inhibitor	TrxR1 substrate
COC(=O)C1=C(c2cc3ccccc3s2)C[C@@H]2CC[C@H]1N2C(=O)NCC1CC1	18µM	0	0	0	-	0
CSc1ccc(Cl)c(C(=O)OCC(=O)N2CCN(C(=O)c3ccco3)CC2)c1	0	?	0	0	-	0
Cc1ccc2c(c1)c(C1=c3ccccc3=NC1=O)c(O)n2C	?	0	0	11µM	0	0
CCOC(=O)C1=CC(=C2C(=O)N(CC)C(=S)N(CC)C2=O)c2ccccc2O1	0	40µM	0	0	0	0
CCOc1ccc(S(=O)(=O)N(CC(=O)NCCc2ccc(OC)c(OC)c2)c2ccccc2)cc1	?	0	0	0	-	0
O=C(C(=O)N1CCOCC1)c1cn(CCCOc2ccccc2)c2ccccc12	0	0	0	0	0	0
COc1ccc(Nc2nc(N)nc(CSc3nc4ccccc4s3)n2)cc1	21µM	0	0	0	-	0
O=C1/C(=C/c2ccccc2)C[C@@]2(O)[C@H]3Cc4ccc(O)c5c4[C@@]2(CCN3CC2CC2)C1O5 (stereo partly specified)	12µM	35µM	?	0	-	0
O=c1c2ccccc2cnn1Cc1n[nH]c(=S)n1C1CC2CCC1C2 (stereo unspecified)	?	0	0	0	0	0
COC(=O)C1=C(c2ccc(OC(F)(F)F)cc2)C[C@@H]2CC[C@H]1N2C(=O)N1CCC(C)CC1	18µM	0	0	0	-	0
O=c1c2ccccc2nc(-c2ccco2)n1-c1ccc(Br)cc1	0	0	0	0	0	0
CCOc1cccc(=NC2CCCCC2)c2c(C)n(C)c(C)c12	16µM	0[11.4 µM]	?	0	0	0[11.4 µM]
Oc1ccc2c3c1OC1c4[nH]c5ccccc5c4C[C@@]4(O)C(C2)N(CC2CC2)CC[C@]314 (stereo partly specified)	0	0	0	0	-	0
